Shown are actives, neighbours in structure and some others; about 4.1% of the full set was active somewhere.
FAS TE block: FAS thioesterase domain inhibitors, primary screen, biochemical, fluorescence intensity, uHTS | recombinant FAS-TE, OMFH fluorogenic substrate, fluorescence endpoint | inhibition, % at 15 µM | 360,000 tested, 0.67% active;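 active = compounds whose normalised, plate-corrected inhibition of enzyme fluorescence in the single-dose primary screen is 50% or more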;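 also: 0% = DMSO with enzyme and 100% = substrate without enzyme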
NR3A LBD binder: binders of NR3A ligand-binding domain, primary screen, biophysical, differential scanning fluorimetry, uHTS | NR3A LBD differential scanning fluorimetry, Tm shift; 0% = protein alone, 100% = glycine-bound protein | Glutamate receptor ionotropic, NMDA 3A (GRIN3A) ligand-binding domain | Tm shift relative to glycine control, % at 25 µM | 340,000 tested, 2.5% active | AID 1259313, 2017;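 active = melting temperature shift of at least 10% of the positive control shift, at one fixed dose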
pCIP destab: p/CIP-EGFP fusion destabilizers, primary screen, fluorescence, F442A cells. Q05BA5. 16 h. decrease of EGFP signal, % at 10 µM. 290,000 tested, 0.01% active. AID 1984, 2009;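 active = EGFP signal decrease of at least 30% at 10 µM or well 3 SD below plate mean, unless failing retest; inactive = the rest, including hits failing retest or dose response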
MPTP inh: mitochondrial permeability transition pore inhibitors, primary screen, biochemical, isolated mouse mitochondria, absorbance | 360,000 tested, 1.4% active | Ca2+ swelling absorbance, 30 min | inhibition, % at 10 µM;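 active = inhibition of 50% or more, scaled per plate between neutral and stimulator controls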;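 also: 0% = DMSO wells given calcium and 100% = 1 mM EGTA wells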
MIN6 prolif: inducers of MIN6 beta-cell proliferation, primary screen, ATP luminescence, uHTS | 330,000 tested, 0.29% active | AID 2380, 2010 | MIN6 cells proliferation, ATPlite luminescence, 48 h; cells starved in 0.2% serum; 100% = growth in 10% serum | proliferation, % at 10 µM;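 active = compounds whose signal lies at least 3.5 SD above the mean of all wells on their plate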;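 also: 0% = DMSO-treated cells in low-serum medium and 100% = 10% serum control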
Active calls of the source: *; x = no result given.

SMILES	FAS TE block	NR3A LBD binder	pCIP destab	MPTP inh	MIN6 prolif
COc1ccc(C(=O)O/N=C(\N)c2ccncc2)cc1OC	-20.2	-1.2	6.3	-2.4	-2.4
C[C@@H]1CC2=C(C(=O)OC(C)(C)O2)[C@H](c2ccc(Cl)cc2)O1	-4.0	x	x	0.7	x
CCN(CC)CCCNC(CC(=O)Nc1cccc([N+](=O)[O-])c1)C(=O)O (stereo unspecified)	-10.6	-1.7	-13.8	0.3	1.1
CC(=O)c1ccc(NC(=O)c2ccc(C)c(Br)c2)cc1	5.5	28.1*	1.4	13.0	-0.6
CCc1nc2c(OCCc3cccc(OC)c3)cccn2c1N(C=O)Cc1ccc(OC)cc1	2.6	x	x	1.4	x
Cc1cccnc1C(NC(=O)C1CCN(CCCc2ccccc2)CC1)c1ccc(Cl)cc1 (stereo unspecified)	-4.0	x	x	0.8	x
Cc1ccc(NC(=O)Nc2ccc(S(N)(=O)=O)cc2)cc1	0.6	11.1*	0.8	0.9	-1.4
Cc1nnc(SCC(=O)NC2(C#N)CCCCC2)n1N	-4.4	x	x	0.3	x
O=NN(Cc1cccnc1)C(=O)NC1CCCCC1	-1.6	x	x	0.0	x
Cc1ccc(C(=O)Nc2ccc(C(=O)N/N=C/c3ccc(C)o3)cc2)cc1	-1.2	15.3*	4.9	-0.2	-2.3
Cc1cccc(Nc2nc(N)c([N+](=O)[O-])c(N3CC(C)OC(C)C3)n2)c1 (stereo unspecified)	10.0	-3.3	-3.5	-0.3	-4.2
Cc1ccc(SCCNC(=S)Nc2cc(C)cc(C)c2)cc1	11.5	-1.3	-11.6	2.2	-4.1
Cc1cccc(N(Cc2ccccc2)C(=O)c2ccc(CS(C)(=O)=O)cc2)c1	5.4	14.1*	-0.1	-0.9	-2.2
Oc1ccccc1/C=N/Nc1cccc2cccnc12	24.9	10.2*	10.8	2.0	-4.3
NC(=S)N/N=C/c1ccc2ccccc2c1	-9.2	17.6*	-3.7	0.9	0.0
O=C(CNc1ccccc1)N/N=C/c1c(O)ccc2ccccc12	16.6	20.2*	2.3	5.8	-4.0
CCCCc1ccc(S(=O)(=O)NCCc2ccncc2)cc1	7.7	-2.5	5.5	12.3	-0.9
CCNc1nc(SCC(=O)Nc2ccc(Cl)c(Cl)c2)nc(N(C)C)n1	12.1	10.5*	3.9	1.8	-2.3
COc1ccc(-c2nn(-c3ccccc3)cc2/C=C/C(=O)OCC(=O)Nc2cccc(C#N)c2)cc1	1.6	25.2*	-4.4	7.9	-4.0
COc1ccc(CNC(=O)Nc2ccc(OC)cc2)cc1	-6.6	x	-0.2	0.3	-0.9
CCC(CC)C(=O)Nc1cccc(C(=O)Nc2ccc(S(=O)(=O)Nc3ccc(C)cc3)cc2)c1	18.1	18.8*	0.3	11.0	-6.0
Cc1ccc(S(=O)(=O)CCC(=O)N2CCN(c3ccc([N+](=O)[O-])cc3)CC2)cc1	4.6	0.9	-4.6	-0.9	-2.9
O=C(COC(=O)CNC(=O)c1ccccc1)Nc1ccc(F)c([N+](=O)[O-])c1	14.8	13.0*	-1.7	0.1	1.6
O=C(Nc1cc(Cl)ccc1N1CCOCC1)c1ccc(Br)o1	-5.7	3.1	2.0	-0.2	-1.1
CCOc1ccc(Br)cc1C(=O)Nc1ccc(C(=O)NCC(C)C)cc1	1.1	13.3*	-13.6	-20.3	-3.1
SMILES	FAS TE block	NR3A LBD binder	pCIP destab	MPTP inh	MIN6 prolif
CCOc1ccc(Nc2cc(C)c3ccccc3n2)cc1	10.6	21.5*	-11.9	0.8	-3.0
O=C1NC(Cc2ccccc2)c2nc3ccccc3c(=O)n2-c2ccc(Cl)cc21 (stereo unspecified)	x	x	x	x	-1.2
Cc1cc(=O)c2c(o1)C(=O)c1occc1C2=O	-30.3	-1.7	x	0.6	x
COc1ccc(/C=C2/SC(=S)N(CCCC(=O)Nc3cccc(O)c3)C2=O)cc1	14.7	12.1*	-10.9	-0.8	0.0
COc1cc(C(=O)Nc2ccc(O)cc2)ccc1OC(C)=O	-5.3	32.3*	-5.0	0.3	-0.3
O=C(Nn1c(O)c(C=C2N=c3ccccc3=N2)sc1=S)c1ccccc1	-5.5	22.9*	1.0	-0.7	-1.6
Cc1ccc(N2C(=O)N(CC(=O)c3cc(C)ccc3C)C(=O)C2C)cc1 (stereo unspecified)	17.8	12.7*	-1.9	2.6	0.0
O=C1C2(CCC13COC(c1ccc(O)cc1)OC3)COC(c1ccc(O)cc1)OC2 (stereo unspecified)	-6.5	1.5	-11.2	-0.3	0.2
COc1cc(/C=C2\SC(=S)N(CC(=O)Nc3ccc(O)cc3)C2=O)cc(OC)c1OC	5.2	13.5*	8.4	2.5	x
O=C1CCC(C(=O)Nc2cccc(S(=O)(=O)Nc3ccccc3F)c2)=NN1	-11.1	12.6*	x	-1.1	-6.1
COc1ccc(C(=O)N/N=C/c2cc3ccccc3[nH]c2=O)cc1	4.5	18.1*	-7.4	-5.2	-1.1
C[C@@]12CCC=C[C@H]1[C@H](c1ccoc1)N(Cc1ccccc1)C2=O	1.1	11.5*	-2.4	0.2	1.9
O=C1OCCN1C(=O)[C@H]1[C@H](c2ccc(Cl)cc2)C(c2ccccc2)=NN1c1ccccc1	49.6	6.5	x	-0.3	x
O=C(O)c1cc2c(ncc3c(=O)n(-c4ccccc4)[nH]c32)s1	2.1	x	x	-2.9	x
NNC(=O)c1ccc(-c2cccc([N+](=O)[O-])c2)o1	1.6	-0.9	31.9	0.9	0.9
COc1ccc(-c2cc3ccccc3[nH]2)cc1	-2.3	13.8*	-6.1	2.1	-0.8
COC(=O)c1ccc2nc(C3CCCCC3)c(Cc3ccc(OC)cc3C)n2c1	-4.0	x	x	-0.5	x
c1ccc(-c2noc(C3CCCCC3)n2)nc1	-6.1	1.2	-6.8	-1.2	-2.9
CCCCc1ccc(-c2csc(/C(C#N)=C\c3ccc(C)o3)n2)cc1	18.0	-1.0	-22.5	14.5	-3.9
COc1ccc(NC(=O)c2cc3ccccc3cc2O)cc1	-0.7	7.1	-0.6	6.7	-6.5
CSc1ccc(/C=N/NC(=O)c2ccc(O)cc2)cc1	-7.9	25.9*	-6.7	4.1	0.0
CCOc1ccc(C(=O)NNC(=O)CN2C(=O)C3CC=CCC3C2=O)cc1OC (stereo unspecified)	-9.0	0.2	x	-2.7	-0.1
OC(c1cccc(Cl)c1)c1ncc(-c2cccc3ccccc23)[nH]1 (stereo unspecified)	9.2	x	x	4.3	x
O=C1Nc2ccccc2-n2nnnc2C1N1CCN(C(=O)c2ccco2)CC1 (stereo unspecified)	x	x	x	-0.2	x
CCc1ccc(NC(=O)c2cccc(NC3=NC4CS(=O)(=O)CC4S3)c2)cc1 (stereo unspecified)	-2.1	-6.7	-1.1	-1.7	-3.5
Cc1cccc(C)c1NC(=O)C(c1ccccc1)N1CCC(Cc2ccccc2)CC1 (stereo unspecified)	22.5	x	x	2.6	x
CC1(Cc2ccc(Cl)s2)C(=O)Nc2c(Cl)ccc(Cl)c21 (stereo unspecified)	21.8	x	x	0.7	x
